# Data as given in PubChem BioAssay.
# Active and inactive are the calls of the source.
# Experiment: basal HepG2 mitochondrial membrane potential changes, profiling panel, cell-based, JC-1 fluorescence, 24 h, 100 nL compound (AID 1167)
# Conditions: higher = more signal
# Note: test concentration not given here.
row,Compound,z-score
1,CCOC(=O)C1=C[C@@H](C(C)(C)C)N(S(=O)(=O)c2ccc(C)cc2)[C@H]1c1ccc(F)cc1,4.5
2,COc1cc2c(cc1OC)CN(C(=O)[C@H]1[C@@H]3C(=O)O[C@@H](c4ccccc4)[C@@H](c4ccccc4)N3[C@@H](c3ccc(O)cc3)[C@]13C(=O)Nc1ccccc13)CC2,-1.2
3,COC(=O)C(CC#Cc1ccc2c(c1)[C@]1(C(=O)N2)[C@H](c2ccc(OCCO)cc2)N2[C@H](c3ccccc3)[C@H](c3ccccc3)OC(=O)[C@H]2[C@@H]1C(=O)Nc1nc2ccccc2s1)C(=O)OC,-2.98
4,COCCOC(=O)N1C(=O)[C@@]2(c3cc(C#CCCO)ccc31)[C@H](C(=O)N1CCCCCCC1)[C@H]1C(=O)O[C@H](c3ccccc3)[C@H](c3ccccc3)N1[C@@H]2c1ccc(OCCO)cc1,-1.68
5,C[N+](C)(C)CCCCCCNC(=O)[C@@H]1C[C@@H]2C(=O)N[C@@H](Cc3ccccc3)C(=O)N2[C@@H]1c1cccc(OCCO)c1,-0.432
6,CC(=O)n1cc(C(O)C2C=CC3C(=O)N(c4ccccc4)C(=O)C3N2Nc2ccc([N+](=O)[O-])cc2)c2ccccc21 (configuration not stated),-1.75
7,COC(=O)[C@]1(CCC(=O)OC(C)(C)C)N=C(c2ccc(OCCCO)cc2)O[C@@H]1c1ccccc1CN=[N+]=[N-],-1.93
8,CC1CC/C=C\[C@H]2OC34C=CCN(Cc5ccccc5)C(=O)[C@H]3N(CCCO)C(=O)[C@@H]4C2C(=O)O1 (some centres not stated),0.0693
9,C=CC(=C)[C@H]1Oc2ccccc2S(=O)(=O)N2CCC[C@@H]12,-0.708
10,COCCOC(=O)N1C(=O)[C@@]2(c3cc(C#CC4(O)CCCCCC4)ccc31)[C@H](c1ccc(OCCO)cc1)N1[C@H](c3ccccc3)[C@H](c3ccccc3)OC(=O)[C@H]1[C@@H]2C(=O)N1CCN(c2ncccn2)CC1,-0.643
11,COc1ccc(CCNC(=O)[C@@]2(C)c3ccccc3C(=O)N(C(C)C)[C@H]2c2ccc(CO)cc2)cc1,2.6
12,CC1(C)C2C=C(C(O)C3C=CC4C(=O)NC(=O)C4N3Nc3ccc(Cl)cc3Cl)C[C@@H]1C2 (some centres not stated),-4.27
13,O=C1N(Cc2ccccc2)c2ccccc2[C@@H]2OC(c3ccc(OCCCO)cc3)=N[C@]12CCS(=O)(=O)c1ccccc1,-1.33
14,COc1cc(COC(C)=O)ccc1OC(C)=O,-0.367
15,O=C(OCc1ccccc1)C1=CCC2c3[nH]c4ccccc4c3C(=O)C1N2S(=O)(=O)c1ccccc1[N+](=O)[O-] (configuration not stated),-3.06
16,O=C(NC1CC1)[C@@H]1c2ccccc2C(=O)N(Cc2ccccc2Cl)[C@H]1c1ccc(CO)cc1,2.95
17,C[N+](C)(C)CCCCNC(=O)[C@H]1C[C@H]2C(=O)N3CCC[C@H]3C(=O)N2[C@H]1c1cccc(OCCO)c1,-0.901

# Experiment: basal 3T3-L1 adipocyte mitochondrial potential changes, profiling panel, cell-based, JC-1 fluorescence, 3T3-L1 adipocytes, 24 h, 100 nL compound (AID 1168)
# Conditions: JC-1 mitochondrial fluorescence, higher = more signal, called active from +8 up or from −8 down
row,Compound,z-score
1,CO[C@H]1O[C@H](CO)[C@@H](OC(=O)Nc2ccc(C(F)(F)F)cc2)[C@H](OC(=O)Nc2ccc3c(c2)OCO3)[C@@H]1OC(=O)Nc1ccc2c(c1)OCO2,-0.855 (inactive)
2,COCCOC(=O)N1C(=O)[C@@]2(c3cc(C#Cc4ccc(OC)cc4)ccc31)[C@H](c1ccc(O)cc1)N1[C@H](c3ccccc3)[C@H](c3ccccc3)OC(=O)[C@H]1[C@@H]2C(=O)N1CCc2cc(OC)c(OC)cc2C1,2.76 (inactive)
3,CCC(CC)C(O)C1C=CC2C(=O)NC(=O)C2N1Nc1ccccn1 (configuration not stated),-0.414 (inactive)
4,CN1C(=O)C2C=CC(C(O)C3CC=CCC3)N(N(c3ccccc3)c3ccccc3)C2C1=O (configuration not stated),-0.339 (inactive)
5,COc1cc2c(cc1OC)CN(C(=O)[C@H]1[C@@H]3C(=O)O[C@@H](c4ccccc4)[C@@H](c4ccccc4)N3[C@@H](c3ccc(O)cc3)[C@]13C(=O)Nc1ccc(C#CCCO)cc13)CC2,0.292 (inactive)
6,CCN(CC)c1ccc(N2CC=CC34O[C@@H]5C=CCCOC(=O)C5[C@H]3C(=O)N(CCCCCCO)[C@@H]4C2=O)cc1 (some centres not stated),-0.641 (inactive)
7,Cc1ccc(S[C@]2(C(=O)O)CC(=O)N(C(C)C)[C@@H]2c2ccc(CO)cc2I)cc1,-0.386 (inactive)
8,C=CCNC(=O)[C@H]1[C@@H]2C(=O)O[C@@H](c3ccccc3)[C@@H](c3ccccc3)N2[C@@H](c2ccccc2OCCO)[C@]12C(=O)Nc1ccc(C#CCCO)cc12,-0.936 (inactive)
9,C=C(CC1([C@@H](NP(=O)(c2ccccc2)c2ccccc2)[C@H]2C[C@@H]2CCCC)CC1)c1ccccc1,-0.841 (inactive)
10,O=C1C[C@@](C(=O)NCCN2CCOCC2)(c2ccc([N+](=O)[O-])cc2)[C@@H](c2ccc(CO)cc2)N1CC12CC3CC(CC(C3)C1)C2,-0.907 (inactive)
11,CC(C)[Si](C#Cc1ccc(Oc2ccccc2)cc1)(O[Si](C#Cc1ccc(Oc2ccccc2)cc1)(C(C)C)C(C)C)C(C)C,0.733 (inactive)
12,O=C(NCCO)C1=C[C@H](Oc2ccccc2I)[C@@H](O)[C@H](N(Cc2ccco2)C(=O)Cc2ccccc2)C1,-0.166 (inactive)
13,COc1ccc(C#Cc2ccc3c(c2)[C@]2(C(=O)N3)[C@H](C(=O)Nc3nc4ccccc4s3)[C@H]3C(=O)O[C@H](c4ccccc4)[C@H](c4ccccc4)N3[C@@H]2c2ccc(O)cc2)cc1,-0.298 (inactive)
14,C=CCOC(=O)[C@H]1[C@@H]2C(=O)O[C@@H](c3ccccc3)[C@@H](c3ccccc3)N2[C@@H](c2ccc(OCCOC(=O)[C@@H]3C[C@@H]4C(=O)N[C@@H](CCCCNC(C)=O)C(=O)N4[C@@H]3c3ccc(O)cc3)cc2)[C@]12C(=O)Nc1ccccc12,0.703 (inactive)
15,COC(=O)[C@H](Cc1ccccc1)N[C@@H](/C=C/C1CC1)[C@H](O)Cc1ccccc1,-0.124 (inactive)
16,CC(C)N1C(=O)[C@@]2(Cc3ccccc31)c1ccccc1C(=O)N(Cc1ccccc1Cl)[C@H]2c1ccc(CO)cc1,0.111 (inactive)
17,COC(=O)c1c(CC[C@@H](CO)NC(=O)NCCn2cc(C3(O)CCCC3)nn2)oc(C(C)=O)c1C(=O)OC,-0.543 (inactive)
18,Cc1ccc(S[C@]2(C(=O)NCCCN(C)C)CC(=O)N(Cc3cc(C(F)(F)F)cc(C(F)(F)F)c3)[C@@H]2c2ccc(CO)cc2)cc1,-0.849 (inactive)

row,Compound,z-score
1,CCOC(=O)C1=C[C@@H](C(C)(C)C)N(S(=O)(=O)c2ccc(C)cc2)[C@H]1c1ccc(F)cc1,-0.43 (inactive)
2,COc1cc2c(cc1OC)CN(C(=O)[C@H]1[C@@H]3C(=O)O[C@@H](c4ccccc4)[C@@H](c4ccccc4)N3[C@@H](c3ccc(O)cc3)[C@]13C(=O)Nc1ccccc13)CC2,0.977 (inactive)
3,COC(=O)C(CC#Cc1ccc2c(c1)[C@]1(C(=O)N2)[C@H](c2ccc(OCCO)cc2)N2[C@H](c3ccccc3)[C@H](c3ccccc3)OC(=O)[C@H]2[C@@H]1C(=O)Nc1nc2ccccc2s1)C(=O)OC,1.67 (inactive)
4,COCCOC(=O)N1C(=O)[C@@]2(c3cc(C#CCCO)ccc31)[C@H](C(=O)N1CCCCCCC1)[C@H]1C(=O)O[C@H](c3ccccc3)[C@H](c3ccccc3)N1[C@@H]2c1ccc(OCCO)cc1,-1.47 (inactive)
5,C[N+](C)(C)CCCCCCNC(=O)[C@@H]1C[C@@H]2C(=O)N[C@@H](Cc3ccccc3)C(=O)N2[C@@H]1c1cccc(OCCO)c1,0.543 (inactive)
6,CC(=O)n1cc(C(O)C2C=CC3C(=O)N(c4ccccc4)C(=O)C3N2Nc2ccc([N+](=O)[O-])cc2)c2ccccc21 (configuration not stated),-1.2 (inactive)
7,COC(=O)[C@]1(CCC(=O)OC(C)(C)C)N=C(c2ccc(OCCCO)cc2)O[C@@H]1c1ccccc1CN=[N+]=[N-],-0.718 (inactive)
8,CC1CC/C=C\[C@H]2OC34C=CCN(Cc5ccccc5)C(=O)[C@H]3N(CCCO)C(=O)[C@@H]4C2C(=O)O1 (some centres not stated),0.237 (inactive)
9,C=CC(=C)[C@H]1Oc2ccccc2S(=O)(=O)N2CCC[C@@H]12,-0.0333 (inactive)
10,COCCOC(=O)N1C(=O)[C@@]2(c3cc(C#CC4(O)CCCCCC4)ccc31)[C@H](c1ccc(OCCO)cc1)N1[C@H](c3ccccc3)[C@H](c3ccccc3)OC(=O)[C@H]1[C@@H]2C(=O)N1CCN(c2ncccn2)CC1,0.295 (inactive)
11,COc1ccc(CCNC(=O)[C@@]2(C)c3ccccc3C(=O)N(C(C)C)[C@H]2c2ccc(CO)cc2)cc1,0.169 (inactive)
12,CC1(C)C2C=C(C(O)C3C=CC4C(=O)NC(=O)C4N3Nc3ccc(Cl)cc3Cl)C[C@@H]1C2 (some centres not stated),-0.803 (inactive)
13,O=C1N(Cc2ccccc2)c2ccccc2[C@@H]2OC(c3ccc(OCCCO)cc3)=N[C@]12CCS(=O)(=O)c1ccccc1,1.86 (inactive)
14,COc1cc(COC(C)=O)ccc1OC(C)=O,0.374 (inactive)
15,O=C(OCc1ccccc1)C1=CCC2c3[nH]c4ccccc4c3C(=O)C1N2S(=O)(=O)c1ccccc1[N+](=O)[O-] (configuration not stated),-4.43 (inactive)
16,O=C(NC1CC1)[C@@H]1c2ccccc2C(=O)N(Cc2ccccc2Cl)[C@H]1c1ccc(CO)cc1,0.623 (inactive)
17,C[N+](C)(C)CCCCNC(=O)[C@H]1C[C@H]2C(=O)N3CCC[C@H]3C(=O)N2[C@H]1c1cccc(OCCO)c1,-0.186 (inactive)
